Results published in article PMC6212790, “How bacterial xenogeneic silencer rok distinguishes foreign from self DNA in its resident genome”.
In all, about 33,000 sequences were measured (“e-score”: median about -0.038, highest 2% from about 0.33 on). The list comes from a sample in which the highest values are over-represented; it also holds similar and randomly drawn sequences.

target: T1, GST-Rok-C97-191 (Bacillus subtilis subsp. subtilis str. …, UniProt O34857 97-191); assay: protein binding microarray; Rok is a gene silencer of Bacillus subtilis; high values mean tight binding; details: protein: recombinant; tags: GST (pTH5325, pDEST15-Magic modified); dsDNA, one strand shown
T1 sequence: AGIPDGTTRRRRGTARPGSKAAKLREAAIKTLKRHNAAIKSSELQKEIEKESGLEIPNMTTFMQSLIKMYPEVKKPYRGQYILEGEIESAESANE
Procedure, shortened: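 Each has a 25-mer constant primer and a 35-mer variable part from a de Bruijn sequence of order 10, covering every non-palindromic 8-mer at least 32 times (palindromic 16). Preference for each 8-mer is given as a rank-based, unitless enrichment score (E-score). Its range runs from 0.5 (most favored) to −0.5 (most disfavored).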

| Sequence | binding signal [E-score] |
| --- | --- |
| AGGTATTC | -0.0121 |
| ACCTACCG | 0.148 |
| CGAAACCA | -0.131 |
| CATCTGAA | -0.0216 |
| AGCGTGGA | 0.126 |
| AGTTAAAT | 0.335 |
| AGTCAGTA | 0.149 |
| ACCTCACT | -0.0237 |
| CAACTATC | 0.156 |
| GGTCCTTA | 0.0575 |
| CATTAAGG | -0.0335 |
| AGATAGAC | 0.0495 |
| AGATAGAA | 0.308 |
| AGAATCTA | 0.322 |
| CGAACTAC | 0.373 |
| ACTGCCCT | -0.164 |
| ATTGCTGG | 0.137 |
| GTAATCTA | 0.313 |
| ATATTAAC | 0.296 |
| GACCGGGA | -0.0628 |
| AACAAGTT | 0.0415 |
| CCCACTAG | 0.0169 |
| AGAGAAAG | 0.159 |

| Sequence | binding signal [E-score] |
| --- | --- |
| CTAATAAG | 0.127 |
| AAAATATC | 0.186 |
| ACTAATAT | 0.342 |
| ATTCACTA | 0.174 |
| CGAAGTCC | -0.0993 |
| ACCTGTGC | -0.159 |
| ACTAGTCG | 0.181 |
| AAAAGGGC | -0.186 |
| AACATCTT | 0.0861 |
| GATATCTA | 0.349 |
| TACTTCTA | 0.374 |
| GAACTACA | 0.252 |
| GAAACTAC | 0.46 |
| ATACTATA | 0.365 |
| AGTAACTG | 0.124 |
| GGAATCGA | 0.209 |
| ATTTTATA | 0.385 |
| AATTGTTA | 0.234 |
| CTATACTC | 0.173 |
| AGTGTACA | 0.141 |
| AAAACCGA | 0.0507 |
| CAACTACC | 0.271 |
| CATATGTA | 0.36 |

| Sequence | binding signal [E-score] |
| --- | --- |
| GAATGTTA | 0.159 |
| AAGTAGGA | 0.0873 |
| AGATAGTC | 0.0233 |
| TAATTACA | 0.396 |
| CCAAACTA | 0.376 |
| TAATTATA | 0.386 |
| GTACTATA | 0.436 |
| CACATGTC | -0.0475 |
| AGAATTTC | 0.255 |
| ATGTAGTA | 0.407 |
| ATATTAAA | 0.385 |
| CATTCGAA | 0.101 |
| ATTGACCG | -0.00184 |
| ATTTGGAA | 0.102 |
| AAAAATGT | 0.129 |
| CACTACCG | 0.065 |
| CCCACTAC | 0.0131 |
| TAACTACA | 0.423 |
| CATACAAA | 0.219 |
| TAGTCAAA | 0.158 |
| ATAATGTG | 0.167 |
| CTGGTAGA | 0.324 |
| TACTGCTA | 0.334 |

| Sequence | binding signal [E-score] |
| --- | --- |
| GTATAATA | 0.413 |
| ATCTAGTA | 0.31 |
| CACTACAC | 0.0572 |
| AAATCTTC | 0.0559 |
| GCTAGCTA | 0.119 |
| AGTATCTC | 0.185 |
| ATTACAGC | 0.215 |
| AATATTCT | 0.347 |
| ATCAGCTA | 0.165 |
| GAAATGGC | -0.16 |
| CGCGATTA | 0.0183 |
| ACTGCACC | 0.128 |
| CCAAACTC | -0.0249 |
| AGAAAATA | 0.342 |
| AGACTACT | 0.198 |
| ATTTATAC | 0.348 |
| AGATATAA | 0.282 |
| CGAGTAGC | -0.0476 |
| AGAATATA | 0.231 |
| CGATCAAG | -0.0651 |
| AATCTAGT | 0.282 |
| ATTATAGC | 0.189 |
| ACCAGTAT | 0.196 |

| Sequence | binding signal [E-score] |
| --- | --- |
| CCATTAAA | -0.149 |
| ACTATTAC | 0.4 |
| CGAAAACA | 0.348 |
| ACCCATGC | -0.182 |
| ATTCCGGC | 0.0407 |
| ACATCCTG | -0.137 |
| GCGTAGAC | -0.111 |
| AATTATAC | 0.348 |
| AAGTCTAG | 0.0844 |
| GAAATGTA | 0.329 |
| CTCGCAAA | 0.0435 |
| GAGTTATA | 0.213 |
| GTGGCAAA | 0.0701 |
| ATATAGCA | 0.3 |
| ACTTCCGG | -0.139 |
| GACTACCC | 0.0938 |
| AGTTCTAT | 0.242 |
| ACCTACTA | 0.343 |
| CAGCCTTA | -0.151 |
